Calls of active or inactive are those of the source.
Assay: probe aLefty1 binding on compound microarray – biochemical, small-molecule microarray, 635/667 nm fluorescence, primary screen (AID 1153);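 note: score merges spot fluorescence with signal-to-noise ratio from the scanned slide images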
Details: higher = more signal
Molecule `CCOC(=O)[C@H](CC(C)C)NC(=O)CCC1CC(OC(=O)NCCc2ccc(F)cc2)CC2(CCCC(COC(=O)NCCCN3CCCC3=O)O2)O1` (some centres not stated) has a composite z-score of -0.28.
Molecule `CC(CCC(=O)OC[C@H]1O[C@H](C#Cc2ccccc2)C=C[C@@H]1Oc1ccc(C)cc1)=NOC[C@@H](C)[C@H](OCc1ccccc1)C(C)C` has a composite z-score of -0.378.
Molecule `CCOC(=O)[C@H](Cc1ccccc1)NC(=O)CCC1CC(OC(=O)NCc2cccc3ccccc23)CC2(CCCC(COC(=O)NCCc3ccccc3OC)O2)O1` (some centres not stated) has a composite z-score of -0.101.
`COC(=O)[C@H](C)NC(=O)CCC1CC(OC(=O)NCCc2ccc(F)cc2)CC2(CCCC(COC(=O)NCCc3ccccc3OC)O2)O1` (some centres not stated) gave a composite z-score of -0.103.
For `CCOC(=O)NN=C1C[C@@H](O)[C@@H](O)[C@@H]2[C@@H]3C(=O)N(C[C@@H]4CCCO4)C(=O)[C@@H]3CC[C@H]12`, the composite z-score was -0.147.
In the case of `CON=C1c2cc(OC)ccc2O[C@H](c2cccc(OC)c2)[C@H]1O`, the composite z-score is reported as -0.0061.
`COC(=O)[C@H](C)NC(=O)CCC1CC(OC(=O)NCc2ccc3c(c2)OCO3)CC2(CCCC(COC(=O)NCCC(C)C)O2)O1` (some centres not stated) showed a composite z-score of 0.0774.
Work on `C[C@H]1C=CCC(=O)OC[C@H](C)C(=O)N2CCC[C@H]2C(=O)OC1` yielded a composite z-score of -0.199.
Molecule `CCCNC(=O)OC[C@H]1O[C@H](CCON=C2C[C@@H](O)[C@@H](O)[C@@H]3[C@@H]4C(=O)N(CC)C(=O)[C@@H]4CC[C@@H]23)C=C[C@@H]1Oc1ccc(OC)cc1` has a composite z-score of 0.186.
Molecule `COC(=O)[C@@H]1CC[C@H](C)[C@@H](c2ccc(C)cc2)N1C(=O)c1ccc(C=NO[C@@H](C)c2cc(-c3c(C)cc(C)cc3C)no2)cc1` has a composite z-score of -0.242.
`CC(C)(C)N1C(=O)[C@H]2[C@H]3[C@H](O)[C@H](O)CC(=NNC(=O)OCc4ccccc4)[C@H]3CC[C@H]2C1=O` gave a composite z-score of -0.0966.
Molecule `CO[C@@H]1COC(=O)CC=C[C@H](C)[C@H](OC)COC(=O)[C@@H]2CCCN2C(=O)CC=C[C@H]1C` has a composite z-score of -0.276.
Work on `Cc1cc2c(nc1C)CCCCN2CC(O)CN1CCCc2nc(-c3ccc(Br)cc3)ccc21` (configuration not stated) yielded a composite z-score of 0.345.
Molecule `COc1ccc(O[C@H]2C=C[C@@H](C#Cc3ccccc3)O[C@@H]2CO)cc1` has a composite z-score of 0.042.
For `C#CCCCON=C1C[C@@H](O)[C@@H](O)[C@@H]2[C@@H]3C(=O)N(C[C@@H]4CCCO4)C(=O)[C@@H]3CC[C@H]12`, the composite z-score was -0.293.
In the case of `O=C1[C@H]2[C@H]3[C@H](O)[C@H](O)CC(=NO[C@@H]4O[C@H](CO)[C@@H](O)[C@H](O)[C@H]4O)[C@@H]3CC[C@H]2C(=O)N1c1cccc(Oc2ccccc2)c1`, the composite z-score is reported as -0.0967.
Molecule `CC#CCOCCC=C1c2ccccc2[C@@H](OC)[C@@H]1C` has a composite z-score of -0.0004.
`CCOC(=O)[C@H](CC(C)C)NC(=O)CCC1CC(OC(=O)NCc2ccc3c(c2)OCO3)CC2(CCCC(COC(=O)NCCOc3ccccc3)O2)O1` (some centres not stated) showed a composite z-score of 0.0882.
`CON=C(C)CCN1CCCCc2nc(C)c(C)cc21` showed a composite z-score of 0.168.
For `C=CC[C@@H]1C=C[C@H](ON=CC[C@@H]2C=C[C@H](OC(C)=O)[C@@H](COC(C)=O)O2)[C@@H](CO)O1`, the composite z-score was 0.455.
Molecule `C[C@@H]1CC[C@@H](C(=O)O)N[C@H]1c1cccc(N2CCOCC2)c1` has a composite z-score of -0.0984.
Work on `CC(=O)OC[C@H]1O[C@H](CC=NOC[C@@H](O)COCc2ccco2)C=C[C@@H]1OC(C)=O` yielded a composite z-score of 0.0509.
For `CC(CCN1CCc2nc(-c3ccccc3)c(-c3ccccc3)cc2C1)=NO[C@H](C)c1cn([C@H](CO)Cc2ccccc2)nn1`, the composite z-score was 0.057.
Molecule `CCOC(=O)CCN1C(=O)[C@H]2[C@H]3[C@H](O)[C@H](O)CC(=NNC(=O)OCc4ccc(OC)cc4)[C@H]3CC[C@H]2C1=O` has a composite z-score of -0.0109.
Work on `CC(=O)OC[C@H]1O[C@@H](ON=C(C)CCC(=O)OC[C@H]2O[C@H](C#Cc3ccccc3)C=C[C@@H]2Oc2ccc(C)cc2)[C@H](OC(C)=O)[C@@H](OC(C)=O)[C@@H]1OC(C)=O` yielded a composite z-score of -0.265.
`O=C1CCCC=C1C(O)c1ccc([N+](=O)[O-])cc1` (configuration not stated) showed a composite z-score of -0.217.

Assay: plasmodial surface anion channel blockers, osmotic lysis – cell-based, P. falciparum Indochina, OD700, 1 h, primary screen (AID 1154)
Details: P. falciparum Indochina infected RBC osmotic lysis, higher = more signal, called active from +8 up or from −8 down
With `CCOC(=O)[C@H](Cc1ccccc1)NC(=O)CCC1CC(OC(=O)NCc2ccc3c(c2)OCO3)CC2(CCCC(COC(=O)NCCOC)O2)O1` (some centres not stated) the z-score was -1.89 (inactive).
In the case of `CCOC(=O)[C@H](Cc1ccccc1)NC(=O)CCC1CC(OC(=O)NCc2ccc3c(c2)OCO3)CC2(CCCC(COC(=O)NCCCN3CCCC3=O)O2)O1` (some centres not stated), the z-score is reported as -0.709 (inactive).
For `COC(=O)[C@H](C)NC(=O)CCC1CC(OC(=O)NCCc2ccc(F)cc2)CC2(CCCC(COC(=O)NCCOc3ccccc3)O2)O1` (some centres not stated), the z-score was -1.23 (inactive).
With `O=C1CCCC=C1C(O)C1CCCCC1` (configuration not stated) the z-score was -0.0549 (inactive).
With `CCOC(=O)NN=C1C[C@@H](O)[C@@H](O)[C@@H]2[C@@H]3C(=O)N(c4ccc(F)cc4F)C(=O)[C@@H]3CC[C@H]12` the z-score was 1.03 (inactive).
In the case of `CC(=O)OC[C@H]1O[C@H](CC=NO[C@@H](C)c2cc(-c3c(C)cc(C)cc3C)no2)C=C[C@@H]1OC(C)=O`, the z-score is reported as 2.12 (inactive).
For `CCOC(=O)CCN1C(=O)[C@H]2[C@H]3[C@H](O)[C@H](O)CC(=NO[C@@H]4O[C@H](CO)[C@@H](O)[C@H](O)[C@H]4O)[C@H]3CC[C@H]2C1=O`, the z-score was -0.266 (inactive).
In the case of `CCOC(=O)[C@H](CC(C)C)NC(=O)CCC1CC(OC(=O)NCCc2ccc(F)cc2)CC2(CCCC(COC(=O)NCc3cccc(C(F)(F)F)c3)O2)O1` (some centres not stated), the z-score is reported as 6.76 (inactive).
For `C[C@H]1CC[C@@H](C(=O)O)N[C@@H]1c1cccc(N2CCCC2=O)c1`, the z-score was 0.162 (inactive).
With `CC(=O)OC[C@H]1O[C@@H](ON=C2[C@H]3CCn4c(=O)n(-c5ccccc5)c(=O)n4[C@H]3[C@H](O)[C@@H]3O[C@H]23)[C@H](OC(C)=O)[C@@H](OC(C)=O)[C@@H]1OC(C)=O` the z-score was 0.597 (inactive).
With `CCOC(=O)[C@H](CC(C)C)NC(=O)CCC1CC(OC(=O)NCCc2ccc(F)cc2)CC2(CCCC(COC(=O)NCCCN3CCCC3=O)O2)O1` (some centres not stated) the z-score was 1.3 (inactive).
For `CC(CCC(=O)OC[C@H]1O[C@H](C#Cc2ccccc2)C=C[C@@H]1Oc1ccc(C)cc1)=NOC[C@@H](C)[C@H](OCc1ccccc1)C(C)C`, the z-score was 0.551 (inactive).
With `CCOC(=O)[C@H](Cc1ccccc1)NC(=O)CCC1CC(OC(=O)NCc2cccc3ccccc23)CC2(CCCC(COC(=O)NCCc3ccccc3OC)O2)O1` (some centres not stated) the z-score was -0.623 (inactive).
In the case of `COC(=O)[C@H](C)NC(=O)CCC1CC(OC(=O)NCCc2ccc(F)cc2)CC2(CCCC(COC(=O)NCCc3ccccc3OC)O2)O1` (some centres not stated), the z-score is reported as 6.98 (inactive).
For `CCOC(=O)NN=C1C[C@@H](O)[C@@H](O)[C@@H]2[C@@H]3C(=O)N(C[C@@H]4CCCO4)C(=O)[C@@H]3CC[C@H]12`, the z-score was -0.133 (inactive).
In the case of `CON=C1c2cc(OC)ccc2O[C@H](c2cccc(OC)c2)[C@H]1O`, the z-score is reported as 3.04 (inactive).
In the case of `COC(=O)[C@H](C)NC(=O)CCC1CC(OC(=O)NCc2ccc3c(c2)OCO3)CC2(CCCC(COC(=O)NCCC(C)C)O2)O1` (some centres not stated), the z-score is reported as 19.8 (active).
With `C[C@H]1C=CCC(=O)OC[C@H](C)C(=O)N2CCC[C@H]2C(=O)OC1` the z-score was 0.158 (inactive).
In the case of `CCCNC(=O)OC[C@H]1O[C@H](CCON=C2C[C@@H](O)[C@@H](O)[C@@H]3[C@@H]4C(=O)N(CC)C(=O)[C@@H]4CC[C@@H]23)C=C[C@@H]1Oc1ccc(OC)cc1`, the z-score is reported as 1.69 (inactive).
In the case of `COC(=O)[C@@H]1CC[C@H](C)[C@@H](c2ccc(C)cc2)N1C(=O)c1ccc(C=NO[C@@H](C)c2cc(-c3c(C)cc(C)cc3C)no2)cc1`, the z-score is reported as 1.12 (inactive).
With `CC(C)(C)N1C(=O)[C@H]2[C@H]3[C@H](O)[C@H](O)CC(=NNC(=O)OCc4ccccc4)[C@H]3CC[C@H]2C1=O` the z-score was 0.988 (inactive).
For `CO[C@@H]1COC(=O)CC=C[C@H](C)[C@H](OC)COC(=O)[C@@H]2CCCN2C(=O)CC=C[C@H]1C`, the z-score was 0.521 (inactive).
In the case of `Cc1cc2c(nc1C)CCCCN2CC(O)CN1CCCc2nc(-c3ccc(Br)cc3)ccc21` (configuration not stated), the z-score is reported as 4.88 (inactive).
For `COc1ccc(O[C@H]2C=C[C@@H](C#Cc3ccccc3)O[C@@H]2CO)cc1`, the z-score was 2.26 (inactive).
For `C#CCCCON=C1C[C@@H](O)[C@@H](O)[C@@H]2[C@@H]3C(=O)N(C[C@@H]4CCCO4)C(=O)[C@@H]3CC[C@H]12`, the z-score was 0.515 (inactive).
In the case of `O=C1[C@H]2[C@H]3[C@H](O)[C@H](O)CC(=NO[C@@H]4O[C@H](CO)[C@@H](O)[C@H](O)[C@H]4O)[C@@H]3CC[C@H]2C(=O)N1c1cccc(Oc2ccccc2)c1`, the z-score is reported as -0.612 (inactive).
In the case of `CC#CCOCCC=C1c2ccccc2[C@@H](OC)[C@@H]1C`, the z-score is reported as 1.25 (inactive).
With `CCOC(=O)[C@H](CC(C)C)NC(=O)CCC1CC(OC(=O)NCc2ccc3c(c2)OCO3)CC2(CCCC(COC(=O)NCCOc3ccccc3)O2)O1` (some centres not stated) the z-score was 0.339 (inactive).
With `CON=C(C)CCN1CCCCc2nc(C)c(C)cc21` the z-score was -0.149 (inactive).
With `C=CC[C@@H]1C=C[C@H](ON=CC[C@@H]2C=C[C@H](OC(C)=O)[C@@H](COC(C)=O)O2)[C@@H](CO)O1` the z-score was 0.551 (inactive).
In the case of `C[C@@H]1CC[C@@H](C(=O)O)N[C@H]1c1cccc(N2CCOCC2)c1`, the z-score is reported as -0.0136 (inactive).
With `CC(=O)OC[C@H]1O[C@H](CC=NOC[C@@H](O)COCc2ccco2)C=C[C@@H]1OC(C)=O` the z-score was 0.77 (inactive).
In the case of `CC(CCN1CCc2nc(-c3ccccc3)c(-c3ccccc3)cc2C1)=NO[C@H](C)c1cn([C@H](CO)Cc2ccccc2)nn1`, the z-score is reported as 1.6 (inactive).
In the case of `CCOC(=O)CCN1C(=O)[C@H]2[C@H]3[C@H](O)[C@H](O)CC(=NNC(=O)OCc4ccc(OC)cc4)[C@H]3CC[C@H]2C1=O`, the z-score is reported as 0.519 (inactive).
With `CC(=O)OC[C@H]1O[C@@H](ON=C(C)CCC(=O)OC[C@H]2O[C@H](C#Cc3ccccc3)C=C[C@@H]2Oc2ccc(C)cc2)[C@H](OC(C)=O)[C@@H](OC(C)=O)[C@@H]1OC(C)=O` the z-score was 2.56 (inactive).
For `O=C1CCCC=C1C(O)c1ccc([N+](=O)[O-])cc1` (configuration not stated), the z-score was -0.487 (inactive).
